IL-1B inflam inh = blocks inflammasome-driven IL-1 beta release; THP-1 LPS/ATP IL-1B secretion, AlphaLISA, 16 h; stronger effect = lower value; activity change, % at 57.5 µM; actives 4.7% (n = 360,000); in the data active means activity change below about -50%; inconclusive means mostly about -30% to -49%
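THP-1 cells pretreated 1 hr with compounds (up to 57.5 uM final), then stimulated with LPS (250 ng/mL final) plus ATP (1.25 mM final); secreted IL-1B measured by AlphaLISA after 16 hr, decreased signal indicating inhibition.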
TDP1 cell noCPT = qHTS for Inhibitors of human tyrosyl-DNA phosphodiesterase 1 (TDP1): qHTS in cells in absence of CPT | DT40 Tdp1-/- hTDP1 cells, no CPT, ATP luminescence, 48 h | Potency, µM (top dose mostly 46.2 µM), for inactives: top-dose activity change, negative = growth inhibition, hits mostly inhibitors | actives 15% (n = 420,000); further: potency means the concentration at half of the fitted maximal effect; nearly all actives have a fitted effect of over 55% in size
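DT40 Tdp1-/-;hTDP1 cells, no CPT (DMSO vehicle only), 400 cells/well; compounds pin-transferred; ≥48 hr, 37 °C; CellTiter-Glo 30 min RT dark, luminescence read.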
ELG1 repair inh = ELG1-dependent DNA repair inhibition; AID 504467; HEK293T ELG1-luciferase reporter, luminescence, 16 h; DNA damage induced by 5-fluorouridine; actives 2.3% (n = 330,000); Potency, µM (highest dose often 46.1 µM), inactives show top-dose activity change, negative = inhibition, most hits filed as inhibitors; further: potency means the concentration at half of the fitted maximal effect; nearly all actives have a fitted effect of over 55% in size
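Reporter activity after DNA damage by 5-fluorouridine is monitored. Compound-treated cells incubate 16 hr at 37 °C, then ONE-Glo is added for 30 min before luminescence reading.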
RORgamma inh = blocks mouse ROR gamma transcriptional activity. P51450. Drosophila S2 Gal4-RORgamma UAS-luciferase reporter, 20 h. Potency, µM (top dose mostly 53.6 µM), for the others: at the top dose activity change, negative = inhibition, hits mostly inhibitors. actives 5.4% (n = 310,000); further: potency means the concentration at half of the fitted maximal effect; nearly all actives have a fitted effect of over 60% in size
Target sequence (P51450 whole entry, looked up, the tested form may be a part): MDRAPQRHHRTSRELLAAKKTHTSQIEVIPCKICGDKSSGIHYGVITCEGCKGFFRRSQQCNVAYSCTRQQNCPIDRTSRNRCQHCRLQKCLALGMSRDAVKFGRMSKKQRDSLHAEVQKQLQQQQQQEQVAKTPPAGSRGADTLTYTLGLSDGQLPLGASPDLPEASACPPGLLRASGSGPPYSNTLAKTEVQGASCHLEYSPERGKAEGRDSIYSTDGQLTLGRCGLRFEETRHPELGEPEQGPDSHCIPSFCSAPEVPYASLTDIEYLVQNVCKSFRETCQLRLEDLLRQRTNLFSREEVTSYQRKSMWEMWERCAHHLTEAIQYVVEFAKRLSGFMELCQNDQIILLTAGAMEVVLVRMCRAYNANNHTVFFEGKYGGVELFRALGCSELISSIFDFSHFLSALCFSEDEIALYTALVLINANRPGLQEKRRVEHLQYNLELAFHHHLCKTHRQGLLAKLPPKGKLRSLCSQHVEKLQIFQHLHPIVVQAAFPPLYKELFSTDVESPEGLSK
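Stably transfected Drosophila Schneider cells are the test system, with ROR gamma fused to Gal4 and luciferase under UAS control; luminescence is read after 20 hr of 700 uM copper sulfate induction at ambient temperature.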
VP16 counter = counter-screen for ROR gamma inhibitors: Gal4-VP16 reporter | actives 3.5% (n = 310,000) | AID 2546 | Potency, µM (series often up to 53.6 µM), without a hit: top-dose activity, negative = inhibition, actives largely listed as inhibitors | Drosophila S2 Gal4-VP16 UAS-luciferase, luminescence, 20 h;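 further: Gal4-VP16 expression switched on by copper sulfate through the metallothionein promoter; potency means the concentration at half of the fitted maximal effect; nearly all actives have a fitted effect of over 50% in size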
DT40 TDP1 CPT = DT40-hTDP1 cell growth loss with CPT; chicken DT40 Tdp1-/-;hTDP1 cells + 20 nM CPT, ATP luminescence, 48 h; Potency, µM (highest dose often 46.2 µM), for inactives: at the highest dose activity change, negative = growth inhibition, actives largely listed as inhibitors; actives 12% (n = 420,000); AID 686979; further: potency means the concentration at half of the fitted maximal effect; nearly all actives have a fitted effect of over 55% in size
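Cell growth measured by CellTiter-Glo luminescence after a minimum 48 h, 37 C compound exposure with 20 nM CPT in Tdp1-knockout DT40 cells stably expressing hTDP1, seeded 400/well; qHTS titration format.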
Starred values were filed as active, the others as inactive; ? = inconclusive; · = no result shown; [ ] = another dose, or the depositor's remark. This is a sample that favours compounds with a hit; in the whole collection about 21% have one here. Unless noted, the call rests on the fitted dose curve; in most records, active means well fitted curve in the direction sought with a large enough effect; inconclusive means small, poorly fitted or top-dose-only effect, or another doubt; inactive means no such curve, though single readings can be large; an effect the other way counts as inactive or inconclusive. On the % scale 0 is the no-effect control and ±100 the full control effect.

SMILES	IL-1B inflam inh	TDP1 cell noCPT	ELG1 repair inh	RORgamma inh	VP16 counter	DT40 TDP1 CPT
Cc1ccc(-c2cccc(NC(=O)C3C(C(=O)O)[C@@H]4C=C[C@H]3C4)c2)o1 (stereo partly drawn)	-11.3	-14.6%	8.4%	34.8%	-1.0%	1.7%
CCO[C@H]1OC(C(=O)Nc2ccccc2)=C[C@@H](c2ccc(Br)cc2)[C@@H]1CCCO	0.0	18.4µM*	?	?	14.0%	16.4µM*
COc1ccc(Cn2c(C(=O)O)c(CNC3CCCCCC3)c3ccc(OC)cc32)cc1	·	?	·	·	·	16.4µM*
O=C(Nc1cccc(-c2cn3cccnc3n2)c1)c1cccs1	-23.5	-27.0%	-7.3%	35.9%	-5.6%	-20.4%
COc1ccc2[nH]c(=O)c(CN(C(=O)c3cccnc3)c3ccc(C)cc3)cc2c1	-10.0	?	-4.8%	8.0%	2.9%	?
Cc1cccc(CC(=O)NC2CC(=O)N(c3cccc(F)c3)C2)c1 (stereo not drawn)	·	-28.3%	·	·	·	0.7%
CN(C)CCCNc1oc(-c2ccc(Cl)cc2)nc1S(=O)(=O)c1ccccc1	-7.8	16.4µM*	18.0%	·	·	14.6µM*
COc1ccc(C(=O)N2CCc3cc(OC)c(OC)cc3C2)cc1OC	-5.3	?	?	-12.0%	-12.9%	?
Cc1ccc(C)c(S(=O)(=O)N2CCN(C(=O)CCCc3c[nH]c4ccccc34)CC2)c1	?	23.1µM*	?	·	·	?
Cc1ccccc1NC(=O)C1Cc2ccccc2CN1C(=O)OCc1ccccc1 (stereo not drawn)	-4.7	20.6µM*	6.8%	7.0%	15.7%	?
Cc1cc(C)n2nc(SCc3nnc(-c4ccccc4Br)o3)nc2n1	26.2	?	-2.5%	22.1%	-10.2%	-1.7%
Cc1ccc(CN2CCc3c(OCc4ccc(F)cc4)cccc3C2=O)cc1	-62.2*	?	5.8µM*	?	?	?
O=[N+]([O-])c1ccc(O)c(NC(=S)Nc2ccccc2)c1	11.3	-11.6%	?	42.4%	-22.4%	-22.1%
CC(=O)Nc1ccc(NC(=O)C2CCCN2S(=O)(=O)c2ccc3c(c2)CCCC(=O)N3)cc1 (stereo not drawn)	·	-1.0%	·	·	·	-12.2%
COc1ccc(Cn2nnc(C(=O)Nc3cc(OC)ccc3OC)c2N)cc1	·	?	·	·	·	18.4µM*
CCOc1ccc(NC(=O)C(C)n2c(=O)cc(-c3ccccc3)c3c(C)nn(C)c32)cc1 (stereo not drawn)	·	-7.0%	·	·	·	-5.0%
CCN(CC)c1ccc(/C=C/C2=C3C=CC=CC3NC=C2)cc1 (stereo not drawn)	·	14.1µM*	·	·	·	?
CCCCc1ccc(Nc2nc(N3CCOCC3)nc(N3CCOCC3)n2)cc1	-16.7	?	-18.8%	12.7%	-0.3%	?
Cc1cc(OCCCCCNCCO)ccc1Cl	-17.7	16.4µM*	?	19.7%	-16.4%	14.6µM*
COCCNC(=O)C1C(=O)Nc2ccccc2C(=O)N1Cc1ccccc1 (stereo not drawn)	19.3	-4.9%	·	·	·	14.6%
CCc1ccc(S(=O)(=O)c2c[nH]c3cc(OC)c(OC)cc3c2=O)cc1	·	?	·	·	·	-23.7%
CCOC(=O)C1=C(CN2CCN(c3cccc(Cl)c3)CC2)NC(=O)NC1c1ccc(Cl)cc1 (stereo not drawn)	·	20.6µM*	·	·	·	?
N#Cc1c(N2CCCCC2)nc(N)c2c(N)nc3c(c12)CC(c1ccccc1)O3 (stereo not drawn)	-8.7	11.2µM*	?	?	-15.2%	?
COc1ccc(OC)c(NC(=O)c2oc(=O)c3ccccc3c2-c2ccccc2)c1	·	20.6µM*	·	·	·	?
CC(C)N=c1cc2n(-c3ccc(Cl)cc3)c3ccccc3nc-2cc1Nc1ccc(Cl)cc1	-14.8	16.4µM*	·	6.4%[2.98 µM]	2.5%[17 µM]	13µM*
SMILES	IL-1B inflam inh	TDP1 cell noCPT	ELG1 repair inh	RORgamma inh	VP16 counter	DT40 TDP1 CPT
Nc1ncnc2c1ncn2[C@@H]1O[C@H](C(=O)NC2CC2)[C@@H](O)[C@H]1O	·	3.8%	·	·	·	-5.5%
Cc1ccccc1C(=O)NC(=S)Nc1ccccc1[N+](=O)[O-]	?	-17.0%	?	6.31µM*	?	-16.0%
O=C(Nc1nc2ccccc2[nH]1)Nc1ccccc1F	-8.3	?	?	?	?	-11.5%
N=C1S/C(=C\c2ccc(-c3cccc(Cl)c3)o2)C(=O)N1c1nccs1	-14.3	2.59µM*	?	0.141µM*	-82.5%	3.26µM*
CC(=O)c1sc(-c2ccccn2)nc1C	·	·	?	-12.1%	-10.8%	·
COc1ccc(NC(=O)CSCC(=O)Oc2c(OC)cccc2OC)cc1	12.9	0.5%	15.7%	·	·	2.4%
COc1cc(C=O)ccc1Oc1ccc(S(=O)(=O)N2CCOCC2)cc1[N+](=O)[O-]	-57.2*	-29.2%	0.4%	·	·	-9.6%
CC(C)CN(C(=O)C(C)N1C(=O)c2ccccc2C1=O)c1c(N)n(Cc2ccccc2)c(=O)[nH]c1=O (stereo not drawn)	8.2	-6.0%	0.9%	·	·	-1.8%
CN1CCN(C(c2ccc(C(F)(F)F)cc2)c2cc(Cl)c3cccnc3c2O)CC1 (stereo not drawn)	·	·	?	0.398µM*	0.891µM*	·
COc1ccc(C(=O)N2c3ccccc3C(C)(c3ccc(Cl)cc3)CC2(C)C)cc1 (stereo not drawn)	·	16.4µM*	·	·	·	?
CCc1ccc(N2CCN(S(=O)(=O)CC34CCC(CC3=O)C4(C)C)CC2)cc1 (stereo not drawn)	-66.7*	20.6µM*	-21.4%	?	-24.8%	-53.4%
Cc1cccc(-c2nc3ccccc3n2Cc2ccccc2)c1	·	5.17µM*	·	·	·	?
CSc1cccc(NC(=S)N(CCN(C)C)C(C)c2ccncc2)c1 (stereo not drawn)	?	?	-8.1%	?	-3.0%	?
O=C(C=Cc1ccco1)c1ccco1	?	-25.3%	·	·	·	-16.0%
O=S(=O)(c1cccs1)N1CCN(c2cccc(Cl)c2)CC1	-10.6	-28.0%	-0.1%	44.4%	11.6%	-24.7%
Cc1cc(C)c(NC(=O)Nc2ccccc2)c(C)n1	4.1	9.8%	0.3%	·	·	-3.9%

Screening results deposited in PubChem by National Center for Advancing Translational Sciences (NCATS).
